Data as given in ChEMBL document CHEMBL3988442, “University of Dundee, Small-Polar-MMV Screening Library” (2021).
For some assays here: Entries with a potency or affinity are not part of this list.

Tests used:
Design in all cases: scale not given: direction of the effect not stated beside the values
[1] = biological target: Protein translocase subunit SecA (Escherichia coli (strain K12)) (UniProt P10408); experiment: Assay to Identify E. coli SecA ATPase Inhibitors; format: functional; details: 30 µM
Protein translocase subunit SecA (Escherichia coli (strain K12)), sequence (P10408 whole entry): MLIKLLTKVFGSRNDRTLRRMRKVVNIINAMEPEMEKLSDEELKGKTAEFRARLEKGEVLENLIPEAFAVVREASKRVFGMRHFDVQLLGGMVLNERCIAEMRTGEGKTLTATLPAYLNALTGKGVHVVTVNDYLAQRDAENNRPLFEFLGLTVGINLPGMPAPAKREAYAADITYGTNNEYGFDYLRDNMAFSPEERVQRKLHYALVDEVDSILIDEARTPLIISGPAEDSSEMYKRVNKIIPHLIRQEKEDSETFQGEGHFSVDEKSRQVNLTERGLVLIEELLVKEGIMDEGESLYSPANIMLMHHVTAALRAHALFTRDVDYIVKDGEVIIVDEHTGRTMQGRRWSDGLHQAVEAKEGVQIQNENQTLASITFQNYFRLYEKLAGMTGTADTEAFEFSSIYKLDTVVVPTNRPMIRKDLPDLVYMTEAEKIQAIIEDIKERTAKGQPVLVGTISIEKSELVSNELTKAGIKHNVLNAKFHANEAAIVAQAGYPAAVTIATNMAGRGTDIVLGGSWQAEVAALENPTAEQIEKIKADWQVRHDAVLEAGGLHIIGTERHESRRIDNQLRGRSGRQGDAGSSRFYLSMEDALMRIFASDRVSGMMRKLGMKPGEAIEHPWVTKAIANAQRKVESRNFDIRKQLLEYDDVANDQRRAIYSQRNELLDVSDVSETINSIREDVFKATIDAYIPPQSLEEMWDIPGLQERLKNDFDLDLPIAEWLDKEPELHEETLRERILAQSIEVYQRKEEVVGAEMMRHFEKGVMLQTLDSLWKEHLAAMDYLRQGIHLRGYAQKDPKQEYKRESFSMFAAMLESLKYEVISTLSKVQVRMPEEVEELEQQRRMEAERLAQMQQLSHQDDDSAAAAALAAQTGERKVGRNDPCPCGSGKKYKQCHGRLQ

[2] = biological target: T1, Ubiquitin-activating enzyme e1, putative (Leishmania donovani (strain BPK282A1)) (UniProt E9BSI1); experiment: Leishmania donovani Ubiquitin Activating Enzyme (LdE1); format: functional; details: 30 µM
T1 sequence (whole entry): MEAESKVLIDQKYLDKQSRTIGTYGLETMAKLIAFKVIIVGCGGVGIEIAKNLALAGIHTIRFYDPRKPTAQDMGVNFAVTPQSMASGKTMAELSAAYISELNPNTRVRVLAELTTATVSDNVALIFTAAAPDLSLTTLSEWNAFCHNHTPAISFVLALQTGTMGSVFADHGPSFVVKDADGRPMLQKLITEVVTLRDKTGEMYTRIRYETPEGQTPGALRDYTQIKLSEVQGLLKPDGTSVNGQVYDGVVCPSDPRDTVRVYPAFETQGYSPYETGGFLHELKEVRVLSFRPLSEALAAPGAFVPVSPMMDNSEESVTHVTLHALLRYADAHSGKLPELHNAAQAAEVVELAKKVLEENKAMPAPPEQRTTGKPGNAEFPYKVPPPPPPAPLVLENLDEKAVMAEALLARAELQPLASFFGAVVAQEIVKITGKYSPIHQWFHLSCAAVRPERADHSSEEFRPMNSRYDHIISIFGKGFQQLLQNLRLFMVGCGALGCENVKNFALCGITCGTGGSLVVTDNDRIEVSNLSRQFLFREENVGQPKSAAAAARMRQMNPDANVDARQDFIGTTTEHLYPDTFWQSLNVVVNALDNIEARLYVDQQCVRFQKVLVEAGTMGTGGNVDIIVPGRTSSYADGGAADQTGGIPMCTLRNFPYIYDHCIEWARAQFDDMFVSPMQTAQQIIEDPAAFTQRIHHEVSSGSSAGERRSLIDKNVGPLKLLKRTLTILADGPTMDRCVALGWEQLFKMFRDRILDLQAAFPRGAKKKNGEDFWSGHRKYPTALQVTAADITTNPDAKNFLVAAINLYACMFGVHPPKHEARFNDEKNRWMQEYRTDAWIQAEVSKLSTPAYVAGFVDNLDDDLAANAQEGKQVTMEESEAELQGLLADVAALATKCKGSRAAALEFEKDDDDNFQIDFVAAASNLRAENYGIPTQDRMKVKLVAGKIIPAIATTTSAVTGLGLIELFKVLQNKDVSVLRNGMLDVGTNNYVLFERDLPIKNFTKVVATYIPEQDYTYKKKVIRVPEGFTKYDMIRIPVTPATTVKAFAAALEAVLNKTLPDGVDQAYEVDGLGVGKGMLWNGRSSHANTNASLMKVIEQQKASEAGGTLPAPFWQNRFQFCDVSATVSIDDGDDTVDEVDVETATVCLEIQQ

[3] = biological target: AMP-activated protein kinase, AMPK (Homo sapiens) (UniProt P54646+O43741+P54619+Q9UGJ0+Q9Y478+Q13131+Q9UGI9); experiment: AMP-dependent Kinase enzyme assay. An in vitro enzyme assay that detects ADP turnover that is directly proportional to AMPK activity. This uses naive AMPK that is activated during the assay with MK-8722; format: functional; details: 30 µM
[4] = biological target: Sialic acid-binding Ig-like lectin 9 (Homo sapiens) (UniProt Q9Y336); experiment: Hs-Siglec9 ALPHAscreen SOP 20170721; details: 10 µM
Sialic acid-binding Ig-like lectin 9 (Homo sapiens), sequence (Q9Y336 whole entry): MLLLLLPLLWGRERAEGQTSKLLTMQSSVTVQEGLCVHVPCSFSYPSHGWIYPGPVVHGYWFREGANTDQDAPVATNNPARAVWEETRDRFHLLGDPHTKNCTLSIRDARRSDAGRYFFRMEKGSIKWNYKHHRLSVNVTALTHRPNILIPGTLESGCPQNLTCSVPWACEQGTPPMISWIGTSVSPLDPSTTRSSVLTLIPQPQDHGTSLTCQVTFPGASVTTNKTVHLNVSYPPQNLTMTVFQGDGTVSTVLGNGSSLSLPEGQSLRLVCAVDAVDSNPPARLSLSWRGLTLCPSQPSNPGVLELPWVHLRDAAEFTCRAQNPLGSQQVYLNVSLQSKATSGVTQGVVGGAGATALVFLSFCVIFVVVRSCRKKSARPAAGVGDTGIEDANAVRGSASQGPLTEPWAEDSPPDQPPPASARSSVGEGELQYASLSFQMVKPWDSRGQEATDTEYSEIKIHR

Trypanosoma cruzi = experiment: Trypanosoma cruzi phosphomannomutase and mannose-1-phosphate guanylyltransferase assay; format: functional; details: 10 µM
[5] = biological target: T2, Arginase-2, mitochondrial (Homo sapiens) (UniProt P78540); experiment: in vitro enzyme assay to detect the production of urea directly proportional to the activity of Arginase II; format: functional; details: 33.3 µM; note: in the data most compounds retested in dose-response had high values
T2 sequence (whole entry): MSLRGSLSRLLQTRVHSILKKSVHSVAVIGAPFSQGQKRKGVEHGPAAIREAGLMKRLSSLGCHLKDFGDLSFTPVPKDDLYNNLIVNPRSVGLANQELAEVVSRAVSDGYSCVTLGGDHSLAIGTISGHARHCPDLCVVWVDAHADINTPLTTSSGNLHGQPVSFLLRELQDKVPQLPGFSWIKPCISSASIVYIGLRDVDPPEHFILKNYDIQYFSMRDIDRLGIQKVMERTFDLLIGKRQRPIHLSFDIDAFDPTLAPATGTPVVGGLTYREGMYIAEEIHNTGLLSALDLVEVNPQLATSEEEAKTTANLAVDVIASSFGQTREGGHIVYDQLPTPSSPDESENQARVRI

[6] = biological target: T3, Proteasome subunit beta (Trypanosoma cruzi) (UniProt O96673); experiment: Trypanosoma cruzi proteasome chymotrypsin-like activity (TcProtChymo) assay.; note: in the data most compounds retested in dose-response had high values; format: functional; details: 9.37 µM
T3 sequence (whole entry): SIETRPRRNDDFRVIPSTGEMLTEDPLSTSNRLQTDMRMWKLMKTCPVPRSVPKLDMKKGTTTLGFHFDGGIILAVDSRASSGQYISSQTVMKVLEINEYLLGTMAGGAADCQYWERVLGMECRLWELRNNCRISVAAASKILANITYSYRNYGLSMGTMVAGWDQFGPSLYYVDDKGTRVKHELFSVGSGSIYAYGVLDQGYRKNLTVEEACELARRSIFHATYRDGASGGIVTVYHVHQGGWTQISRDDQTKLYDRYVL

Homo sapiens = organism: Homo sapiens; experiment: To identify inhibition of the IFN signalling (Jak-Stat) pathway via expression of an eGFP reporter gene under the control of an IFN-stimulated response element (ISRE) containing MxA promoter.; format: functional; details: 30 µM
[7] = biological target: T4, Tyrosyl-tRNA synthetase, putative (Trypanosoma cruzi (strain CL Brener)) (UniProt Q4DSP6); experiment: Trypanosoma cruzi tyrosyl tRNA synthetase (TcYRS) _High Tyrosine SOP; format: functional; details: 30 µM; note: in the data most compounds retested in dose-response had high values
T4 sequence (whole entry): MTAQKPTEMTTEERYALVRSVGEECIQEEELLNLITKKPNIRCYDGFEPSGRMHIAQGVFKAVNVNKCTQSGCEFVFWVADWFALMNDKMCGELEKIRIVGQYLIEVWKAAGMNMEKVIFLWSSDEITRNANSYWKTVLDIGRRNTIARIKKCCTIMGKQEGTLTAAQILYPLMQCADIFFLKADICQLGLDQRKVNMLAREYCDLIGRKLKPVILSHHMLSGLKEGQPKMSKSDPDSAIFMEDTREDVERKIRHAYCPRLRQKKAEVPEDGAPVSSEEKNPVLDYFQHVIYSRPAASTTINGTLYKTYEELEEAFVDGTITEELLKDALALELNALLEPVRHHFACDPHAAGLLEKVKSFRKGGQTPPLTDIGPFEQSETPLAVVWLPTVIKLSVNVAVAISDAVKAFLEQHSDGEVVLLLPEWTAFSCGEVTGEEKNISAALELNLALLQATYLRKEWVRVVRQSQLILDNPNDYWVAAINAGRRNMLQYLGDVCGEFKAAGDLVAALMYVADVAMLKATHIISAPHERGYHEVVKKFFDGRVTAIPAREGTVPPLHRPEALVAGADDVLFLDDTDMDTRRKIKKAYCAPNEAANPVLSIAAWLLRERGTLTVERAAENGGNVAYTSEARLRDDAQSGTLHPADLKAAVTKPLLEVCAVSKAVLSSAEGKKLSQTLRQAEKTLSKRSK

[8] = biological target: T4, Tyrosyl-tRNA synthetase, putative (Trypanosoma cruzi (strain CL Brener)); experiment: Trypanosoma cruzi tyrosyl tRNA synthetase (TcYRS) SOP; format: functional; details: 30 µM
[9] = biological target: Chromo domain-containing protein 1 (Saccharomyces cerevisiae (strain ATCC 204508 / S288c) (Baker's yeast)) (UniProt P32657); experiment: ScCHD-1 Enzyme Inhibition Assay; format: functional; details: 30 µM; note: in the data most compounds retested in dose-response had high values
Chromo domain-containing protein 1 (Saccharomyces cerevisiae (strain ATCC 204508 / S288c) (Baker's yeast)), sequence (P32657 whole entry, the tested form may be a part): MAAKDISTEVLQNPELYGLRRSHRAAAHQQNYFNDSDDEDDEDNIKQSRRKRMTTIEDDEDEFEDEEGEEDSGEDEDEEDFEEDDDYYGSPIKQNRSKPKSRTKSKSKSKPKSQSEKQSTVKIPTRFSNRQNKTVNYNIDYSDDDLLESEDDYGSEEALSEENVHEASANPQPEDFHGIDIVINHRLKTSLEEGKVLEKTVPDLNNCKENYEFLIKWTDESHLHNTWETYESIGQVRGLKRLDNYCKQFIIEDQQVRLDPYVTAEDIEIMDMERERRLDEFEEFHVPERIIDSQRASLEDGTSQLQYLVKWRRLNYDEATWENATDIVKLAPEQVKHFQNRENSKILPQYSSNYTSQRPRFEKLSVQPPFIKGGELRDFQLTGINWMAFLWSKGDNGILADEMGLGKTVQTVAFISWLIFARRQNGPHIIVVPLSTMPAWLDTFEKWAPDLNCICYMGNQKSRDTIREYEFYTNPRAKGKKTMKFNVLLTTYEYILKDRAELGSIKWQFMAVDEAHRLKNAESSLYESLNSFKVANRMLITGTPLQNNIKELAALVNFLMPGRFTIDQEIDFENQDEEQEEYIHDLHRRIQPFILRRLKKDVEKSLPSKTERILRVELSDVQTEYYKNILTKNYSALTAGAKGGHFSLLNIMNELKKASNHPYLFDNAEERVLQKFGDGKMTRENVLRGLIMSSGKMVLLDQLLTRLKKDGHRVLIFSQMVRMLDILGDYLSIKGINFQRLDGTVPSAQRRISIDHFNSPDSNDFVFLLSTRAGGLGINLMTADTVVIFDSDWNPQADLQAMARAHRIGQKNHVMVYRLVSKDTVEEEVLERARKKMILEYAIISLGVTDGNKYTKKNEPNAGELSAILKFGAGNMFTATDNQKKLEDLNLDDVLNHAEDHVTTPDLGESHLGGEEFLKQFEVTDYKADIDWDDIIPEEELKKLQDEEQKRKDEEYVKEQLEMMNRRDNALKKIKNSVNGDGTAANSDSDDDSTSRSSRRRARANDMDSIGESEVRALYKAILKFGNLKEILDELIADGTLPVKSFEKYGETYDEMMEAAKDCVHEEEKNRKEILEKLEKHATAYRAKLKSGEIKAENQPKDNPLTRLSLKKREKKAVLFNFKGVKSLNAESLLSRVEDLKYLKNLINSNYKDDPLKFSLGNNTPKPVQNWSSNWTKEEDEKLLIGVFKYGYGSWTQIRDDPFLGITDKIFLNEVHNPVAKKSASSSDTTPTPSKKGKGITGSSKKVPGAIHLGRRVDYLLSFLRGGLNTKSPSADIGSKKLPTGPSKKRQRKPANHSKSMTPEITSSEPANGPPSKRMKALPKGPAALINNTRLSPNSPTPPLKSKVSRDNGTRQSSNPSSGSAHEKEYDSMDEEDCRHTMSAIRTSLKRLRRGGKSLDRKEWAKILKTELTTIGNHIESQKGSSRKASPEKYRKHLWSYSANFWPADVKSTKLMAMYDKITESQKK

| SMILES | Percent Effect [1] | Percent Effect [2] | Percent Effect [3] | Percent Effect [4] | Percent Effect (Trypanosoma cruzi) | Percent Effect [5] | Percent Effect [6] | Percent Effect (Homo sapiens) | Percent Effect [7] | Percent Effect [8] | Percent Effect [9] |
| --- | --- | --- | --- | --- | --- | --- | --- | --- | --- | --- | --- |
| CC(C)Nc1nc2c(cc1C(=O)NCC1CC1)CCNCC2 | -1.6% | 10.7% | 6.52% | 7.51% | -2.9% | -29.2% | 8.55% | -6.96% | 7.29% | 5% | -10.3% |
| CC(C)C(C(=O)N1CCN(c2ccncc2)CC1)n1cncn1 (configuration not stated) | -5.41% | 15.6% | -0.644% | 10.9% | 6.98% | -34.5% | 11.8% | 8.3% | 4.3% | 13.6% | -7.32% |
| COCCNC(=O)[C@@H]1CC[C@@H]2[C@@H](CCN2Cc2cnn(C)c2)O1 | -1.36% | 13.3% | -7.81% | 2.22% | -0.386% | -43.5% | 9.74% | 2.61% | 3.12% | 10% | -7.85% |
| CCOc1ccnc(N2CCN(C(=O)c3cccc(C#N)c3)CC2)n1 | -7.73% | 13.2% | -3.41% | 8.57% | -1.77% | -2.88% | 3.47% | 8.64% | 2.46% | 11.1% | 2.13% |
| CC(=O)N1CCN([C@@H]2CC[C@@H](NC(=O)c3cncc(C)c3)[C@H]2O)CC1 | -3.3% | -4.05% | 8.93% | -4.38% | -3.75% | -2.09% | -3.28% | 18.6% | -2.15% | -11.7% | 15.5% |
| COCCNC(=O)[C@H]1C[C@@H]2CCN(c3nncs3)C[C@H]2O1 | -0.719% | -8.11% | 6.18% | -4.67% | -1.37% | 1.67% | -0.254% | 7% | 5.94% | 6.1% | 1.42% |
| COc1ccc(NC(=O)NCC(O)c2ccc(F)cc2F)c(OC)c1 (configuration not stated) | 0.46% | 3.8% | 1.85% | -3.56% | -4.41% | 10.5% | 13.2% | 12.5% | 3.12% | 10.1% | -20.4% |
| Clc1ccccc1C1(c2ccnc(CC3CC3)n2)CCNCC1 | -2.96% | -7.79% | -1.73% | 13.8% | 6.59% | -80% | 13.1% | -7.99% | 8.6% | 16.1% | -0.745% |
| Cc1cccnc1NC(=O)CC1(Cn2cnnn2)CCCCC1 | -5.51% | 21.1% | -0.535% | 3.53% | 1.66% | 1.18% | 9.11% | -4.12% | 3.19% | 13% | -13.8% |
| CC(C)(C)C(=O)NCCC(=O)NC(C)(C)c1ccc2c(c1)OCCO2 | -1.46% | -5.48% | 12.2% | -1.99% | -0.783% | 5% | 4.44% | -3.61% | 2.15% | 5% | 1.77% |
| O=C(NCCc1nnc2n1CCC2)NCC1(c2cccc(F)c2)CC1 | -7.67% | -5.26% | 5.7% | -1.62% | 2.43% | 0% | -1.44% | -9.73% | 2.13% | 5.2% | 1.42% |
| CC(C)(C)N1CCCN(C(=O)c2csc(S(N)(=O)=O)c2)CC1 | -8.14% | 0% | 1.87% | -9.76% | -5.57% | -2.73% | -0.258% | -7.17% | -3.23% | -6.17% | -1.28% |
| NS(=O)(=O)CCNC(=O)c1nnn(-c2ccccc2)c1C1CC1 | 0.0352% | 2.7% | 0.144% | -1.59% | -8.4% | 2.92% | 12.1% | 1.92% | 4.95% | 6.1% | -4.86% |
| CCC(C)(C)NC(=O)Cn1nc(C)nc1-c1cccc(C)c1 | -4.79% | 20.8% | 3.98% | -4.39% | -3% | 1.07% | 7.26% | 14.5% | 9.71% | 21.9% | -6.87% |
| CN1CCCc2cc(CNC(=O)c3ccncc3)ccc21 | -3.56% | 19% | 22.6% | -0.0483% | 1.54% | -1.94% | 21.4% | 28.5% | 2.08% | 17.7% | -25.8% |
| CCN1CCN(C(=O)CCc2c(C)noc2Cl)CC1 | -4.13% | 10.5% | -2.91% | -3.24% | -9.24% | 4.32% | 5.16% | -6.25% | 3.45% | 6.17% | -1.51% |
| CCOCC(O)CN1CCN(C(=O)c2ccc(OC)cc2F)CC1 (configuration not stated) | -4.94% | 18.2% | -0.292% | 4.59% | 1.87% | 2.85% | 0.676% | 13.6% | 7.77% | 14.6% | -9.36% |
| Cn1ccc(C(=O)N2CCCC(n3cncn3)C2)cc1=O (configuration not stated) | -7.5% | 10.4% | -3.42% | 0.542% | 5.97% | -6.11% | 11.9% | -3.24% | 3.81% | 9.41% | -18.8% |
| O=C(CN1CCCCC1Cn1cccn1)NC1CCN(C2CC2)CC1 (configuration not stated) | -0.952% | 0% | -4.99% | 6.13% | -1.16% | -4.29% | 13.3% | 1.18% | 0.529% | 2.44% | -1.27% |
| Cn1cc(C2CCCN2Cc2csc(C(C)(C)C)n2)cn1 (configuration not stated) | -8.01% | 12.7% | -5.07% | 14.2% | 6.33% | -5.32% | 4.01% | -16.1% | 8.37% | 16.5% | -9.19% |
| CCCNC(=O)CNC(=O)CCc1ccccc1Br | 0.865% | 6.94% | -6.34% | -5.04% | 1.85% | 13.7% | 18.1% | -8.19% | 2.1% | 7.69% | -2.27% |
| O=C(NC[C@H]1OC[C@@H]2CCN(C(=O)c3ccco3)C[C@@H]21)C1CC1 | -4.23% | 2.7% | 1.41% | -2.71% | -3.81% | 5.21% | 10.6% | -3.1% | 2.15% | 11.1% | -4.6% |
